In PubChem BioAssay (NCI):
This is part of a sample that, as a whole, favours compounds with a hit. Of some 79,000 tested, about 15% had one in any assay. Unmarked numbers belong to inactive results. Activity calls are given as the source filed them. Rule as the data show it: active = growth inhibition above about 70%; inactive = the rest.

What was measured:
[1] = NCI Yeast Anticancer Drug Screen. Data for the rad50 strain (AID 155);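 also: 0% = growth of vehicle-only cultures of the same strain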; details: S. cerevisiae rad50 strain growth inhibition, active compounds read high
Summary of the method: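 Readout: growth inhibition relative to vehicle-treated cultures. Compound exposure was carried out in a genetically defined yeast strain deficient in DNA damage repair.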

[2] = NCI Yeast Anticancer Drug Screen. Data for the mec2-1 strain (AID 157); details: S. cerevisiae mec2-1 strain, active compounds read high
Summary of the method: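 Compounds were applied to mec2-1 yeast cells. Their growth was then compared with that of vehicle-treated cultures to give growth inhibition.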

[3] = NCI Yeast Anticancer Drug Screen. Data for the sgs1 mgt1 strain (AID 161);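 also: 0% = growth of cultures given vehicle only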; details: S. cerevisiae sgs1 mgt1 strain, active compounds read high
Summary of the method: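 Yeast cells carrying a defined DNA-repair defect were exposed to test compounds. Growth inhibition was measured relative to vehicle-treated controls.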

[4] = NCI Yeast Anticancer Drug Screen. Data for the cln2 rad14 strain (AID 165);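 also: 0% = growth equal to vehicle treated cultures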; details: S. cerevisiae cln2 rad14 strain, active compounds read high
Summary of the method: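 Strain: cln2 rad14 yeast, altered in cell cycle control and DNA damage repair. Read-out: growth inhibition vs vehicle.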

[5] = NCI Yeast Anticancer Drug Screen. Data for the bub3 strain (AID 167); details: S. cerevisiae bub3 mutant strain, active compounds read high
Summary of the method: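 Readout: yeast growth inhibition, expressed relative to vehicle-only wells. The test organism is a mutant strain from a panel with lesions in DNA repair or checkpoint genes.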

[6] = NCI Yeast Anticancer Drug Screen. Data for the mlh1 rad18 strain (AID 175); details: S. cerevisiae mlh1 rad18 strain growth inhibition, active compounds read high
Summary of the method: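 A repair-deficient yeast strain is exposed to test compound, and growth is scored relative to vehicle-treated controls.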

[7] = at 5.0 µM (retest, dose inferred, filed as 0.5)
[8] = at 50.0 µM (retest, dose inferred, filed as 5.0)

SMILES | growth inhibition [1, 7] | growth inhibition [1, 8] | growth inhibition ([1]; at 50.0 µM) | growth inhibition [2, 7] | growth inhibition [2, 8] | growth inhibition ([2]; at 50.0 µM) | growth inhibition [3, 7] | growth inhibition [3, 8] | growth inhibition ([3]; at 50.0 µM) | growth inhibition [4, 7] | growth inhibition [4, 8] | growth inhibition ([4]; at 50.0 µM) | growth inhibition [5, 7] | growth inhibition [5, 8] | growth inhibition ([5]; at 50.0 µM) | growth inhibition [6, 7] | growth inhibition [6, 8] | growth inhibition ([6]; at 50.0 µM)
COC1=CC23C=CC1[C@@H](c1ccccc1)C2=C(C)C(=O)N3C(=O)NC1CCCCC1 (some centres not stated) | 21% | 21% | 71.1% (active) | -4% | -4% | 68.2% | 1% | 1% | 63.8% | 5% | 5% | 29.8% | -8% | -8% | 65% | -4% | -4% | 50.6%
Cc1occc1C(=S)Nc1ccc(Cl)c(C(=O)OCC(F)(F)F)c1 | 23% | 92% (active) | 92.2% (active) | 21% | 93% (active) | 92.8% (active) | 26% | 96% (active) | 90.8% (active) | 21% | 97% (active) | 88.5% (active) | 29% | 99% (active) | 91.2% (active) | 27% | 96% (active) | 86.8% (active)
O=C(OCC1CCCO1)N(c1ccccc1)c1ccccc1 (configuration not stated) | 12% | -5% | 23.1% | 15% | 21% | 24.3% | 18% | 20% | 46.9% | 30% | 21% | -11.4% | 0% | 16% | 2% | 16% | 40% | 37.7%
CC(C)COC(=O)C1C2C=CC(CC2)C1C(=O)OCC(C)C (configuration not stated) | -13% | 30% | 30.1% | -4% | 79% (active) | 18% | -1% | 19% | 29.6% | -11% | 55% | 4.6% | 0% | 82% (active) | 40.5% | -3% | 86% (active) | 46.5%
Cc1nc(Nc2ccc(Cl)cc2)sc1C(=O)NNC(=O)C(=O)NN | 3% | 3% | 80.5% (active) | -19% | -8% | 59.5% | -13% | 9% | 61.8% | -31% | -10% | 64.5% | -26% | -5% | 41.1% | -45% | -32% | 69.5%
O=[N+]([O-])C1C2C=CC(C2)[C@H]1c1ccc(Cl)cc1Cl (some centres not stated) | 28% | 70% (active) | 89.5% (active) | 29% | 85% (active) | 93.2% (active) | 33% | 96% (active) | 92.2% (active) | 15% | 73% (active) | 89% (active) | 52% | 93% (active) | 91.6% (active) | 37% | 89% (active) | 89.2% (active)
C/C=C(\C)CC/C=C/CO[Si](C)(C)C(C)(C)C | -19% | -19% | -4.15% | -2% | -19% | 8.7% | -13% | 13% | 5.25% | 11% | -4% | 53.6% | 7% | -11% | 2.8% | -16% | -8% | 5.75%
CC1(C)CC(=O)C(CSC(=O)c2ccccc2)=C(O)C1 | -1% | 17% | -13.9% | -2% | -1% | -5.45% | -4% | -3% | 3.05% | -2% | -11% | 45.6% | -2% | -2% | -27.6% | -7% | 15% | -6.2%
CC(=O)OC1CCCc2c1nc1ccccc1[n+]2[O-] (configuration not stated) | 10% | -2% | 8.6% | 10% | 0% | 4.55% | 6% | 1% | 0.5% | 3% | -3% | 28.6% | 15% | 4% | -10.5% | 11% | -5% | 5.7%
